Data: PubChem BioAssay AID1724 (National Center for Advancing Translational Sciences (NCATS), 2009)
Records with an inconclusive call do not appear. Where a call stands in place of a potency, no number is given. Active and inactive are the calls of the source. Calls come from the whole dose curve; as a rule, active = well fitted inhibition curve with a large enough effect; inconclusive = small, poorly fitted or top-dose-only effect, or effect the other way; inactive = no such curve, though single readings can be large or run the other way.

Test: Confirmation Concentration-Response Assay for Inhibitors of the ERK Signaling Pathway using a Homogeneous Screening Assay
Settings: HEK293 cells, hormone-stimulated phospho-ERK AlphaScreen; series mostly up to 40.9 µM
Description: qHTS Assay for Inhibitors of the ERK Signaling Pathway using a Homogeneous Screening Assay
NIH Chemical Genomics Center [NCGC]
NIH Molecular Libraries Screening Centers Network [MLSCN]
Assay Submitter (PI): Dr. Wei Zheng, NCGC/NIH
The Ras/extracellular-signal-regulated kinase (ERK) mitogen activated protein (MAP) kinase signaling pathway (ERK1/2 cascade) plays is a key role in transmitting signals from the cell surface to the nucleus (Nishida and Gotoh 1993; Chang and Karin, 2001). The cascade is initiated by the small G-protein Ras, which recruits Raf […], where activation occurs. Alternatively, this pathway can be activated by elevating intracellular cAMP.
Activation of the ERK pathway is essential in increased cell division and cell survival. Sustained and constitutive activation of the ERK pathway, however, has been linked to uncontrolled cell proliferation, increased cell survival, and tumor progression. Thus, the ERK has been as an attractive target for cancer chemotherapy in the past few years (Sebolt-Leopold and Herrera, 2004). Given its physiological and pathological importance, assessment of ERK phosphorylation has been broadly performed in both basic research and drug discovery. Most assays for the measurement of ERK phosphorylation use the antibody-based detection methods, such as western blot and ELISA. These assays require multiple reagent additions with cell wash steps and are not suitable for high-throughput screening.
The current cell-based ERK phosphorylation assay was performed using AlphaScreen platform. […]
HEK293 cells stably expressing type-1 vasopressin receptor (V1b) were maintained in DMEM medium (Invitrogen, Carlsbad, CA) at 37C under a humidified atmosphere containing 5% CO2 and 95% air. […] The ERK phosphorylation in cells was determined using an AlphaScreen assay kit provided by PerkinElmer. […] AC50 values were determined from concentration-response data modeled with the standard Hill equation. […]
(10) Detect the assay plate in an EnVision plate reader (PerkinElmer) using the AlphaScreen detection mode. […]

Structure (SMILES) | Potency
O=C1NC(=O)C(=Cc2ccccc2Oc2ccc(F)cc2)C(=O)N1 | inactive
CC1=CC(=O)c2c(O)cccc2C1=O | inactive
N#Cc1c(Cl)c(Cl)c(Cl)c(C#N)c1Cl | 2240 nM (active)
